# Assay outcomes deposited in PubChem BioAssay by several laboratories.
# Hits are enriched below; roughly 3.9% of the tested compounds scored in any of these assays.
# BoNT-A LC inh2 – blocks Botulinum neurotoxin A light chain protease | 360,000 compounds, 0.17% hits | inhibition, % at 10 µM | multiplex microsphere protease substrate cleavage, flow cytometry; further: plate controls were buffer without enzyme for full effect and enzyme alone for no effect
# MazEF act – increases E. coli MazEF RNase cleavage of RNA. P0AE70. FAM/BHQ RNA-DNA oligo cleavage fluorescence, 5 h. activation, % at 20 µM. 350,000 compounds, 0.32% hits. AID 504720; in the data active means activation above about 50%
# Autofluor counter – counter-screen for toxin protease inhibitors: compound fluorescence | compound autofluorescence counterscreen, microsphere flow cytometry; active compounds read high | fluorescence intensity (no concentration beside the values) | 360,000 compounds, 3.1% hits; in the data active means fluorescence intensity above about 16000; inconclusive means no clear call, values can overlap the other calls
# BH1578 lux ind – induces V. cholerae light production without autoinducers. V. cholerae BH1578 lux reporter, luminescence, 6 h. activation, % at 18.7 µM. 350,000 compounds, 0.16% hits. AID 588436; in the data active means activation mostly above about 9.7%, no sharp cut-off; inconclusive means no clear call, values can overlap the other calls; inactive means mostly below about 3.7%
# Anthrax LF prot – anthrax lethal factor protease inhibition; 360,000 compounds, 0.12% hits; AID 588501; multiplex microsphere protease cleavage assay, LF; inhibition, % at 10 µM; further: plate controls were buffer without enzyme for full effect and enzyme alone for no effect
# Target sequence (P15917 whole entry, looked up): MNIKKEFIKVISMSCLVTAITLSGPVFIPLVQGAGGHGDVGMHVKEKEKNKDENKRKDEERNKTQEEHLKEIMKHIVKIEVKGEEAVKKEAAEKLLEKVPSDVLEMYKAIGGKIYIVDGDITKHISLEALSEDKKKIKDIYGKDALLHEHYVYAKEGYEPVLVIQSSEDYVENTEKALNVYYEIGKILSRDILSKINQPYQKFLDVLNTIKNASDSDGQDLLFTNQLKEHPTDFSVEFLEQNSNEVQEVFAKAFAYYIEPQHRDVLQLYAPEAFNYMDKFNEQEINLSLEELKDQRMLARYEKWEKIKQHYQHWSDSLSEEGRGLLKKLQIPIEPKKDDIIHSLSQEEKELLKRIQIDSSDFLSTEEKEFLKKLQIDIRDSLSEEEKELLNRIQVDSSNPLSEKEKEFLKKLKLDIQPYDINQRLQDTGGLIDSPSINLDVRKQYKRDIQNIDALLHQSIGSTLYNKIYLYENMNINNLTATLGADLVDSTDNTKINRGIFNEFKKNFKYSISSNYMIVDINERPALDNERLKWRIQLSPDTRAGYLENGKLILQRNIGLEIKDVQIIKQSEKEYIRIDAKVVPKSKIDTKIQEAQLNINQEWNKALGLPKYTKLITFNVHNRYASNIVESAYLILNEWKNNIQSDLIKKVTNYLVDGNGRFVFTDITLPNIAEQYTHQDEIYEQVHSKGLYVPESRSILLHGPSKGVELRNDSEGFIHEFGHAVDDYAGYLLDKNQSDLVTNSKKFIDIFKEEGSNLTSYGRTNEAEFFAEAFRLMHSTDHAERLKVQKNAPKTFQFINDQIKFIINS
# BoNT-F LC inh – BoNT F light chain protease inhibition. Multiplex microsphere protease cleavage assay, flow cytometry. inhibition, % at 10 µM. 360,000 compounds, 0.22% hits. AID 588497; in the data active means inhibition above about 35%, passing the limit was not always enough; inconclusive means no clear call, values can overlap the other calls; further: plate controls were buffer without enzyme for full effect and enzyme alone for no effect
# Starred values were filed as active, the others as inactive; i = inactive; u = inconclusive; x = no result shown; ! = not confirmed by another sample. Unless noted, no stated cut-off is given here; in the data, active means inhibition above about 30%; inconclusive means no clear call, values can overlap the other calls; inactive means below that.
SMILES,BoNT-A LC inh2,MazEF act,Autofluor counter,BH1578 lux ind,Anthrax LF prot,BoNT-F LC inh
COC(=O)c1ccccc1-c1cn(C)c2ccccc2c1=O,-4,-1,3582,0,-2,24
O=C(c1ccc(F)cc1)c1cc2ccccc2o1,-1,8,24066*,-6,-2,1
COc1ncnc2c1ncn2CCCN(C)CCc1ccccn1,0,0,3029,0,-7,-9
CCCCNC(=S)N/N=C/c1ccc(C)s1,u,2,24604*,i,-3,-12
CCCC1=C(C(=O)OCC)C2(C(=O)Nc3ccc(C)cc32)C(C#N)=C(N)O1 (stereo not given),u,7,20310*,i,2,1
COc1cccc(NC(=O)CN(C)C(=O)c2ccc3ccccc3c2)c1,-2,2,23982*,-12,0,-5
[O-][N+]1=c2ccc(Nc3ccccc3)cc2=NC12CCCCC2,-1,0,16589*,-1,-8,-15
CCCc1cc(C(=O)NNC(=S)NCc2ccccc2)cs1,2,-4,22370*,0,-6,0
Cc1ccc(NC(=O)NC(=O)CSc2nnnn2C)c(C)c1,0,2,20545*,0,-1,0
Cc1ccc(-c2noc(CNc3ccccc3)n2)cc1,u,0,21856*,-6,-3,-1
COc1ccc(Nc2nc(-c3cccc([N+](=O)[O-])c3)nc3ccccc23)c(OC)c1,0,-7,2211,0,1,-11
Cc1ccc(-c2nc(CN(C)Cc3cccc4cnccc34)c(C)o2)s1,0,1,2296,0,-1,1
COc1ccc(C(=O)N[C@H]2CCCCNC2=O)cc1OC1CCN(C(C)C)CC1,1,10,5317,0,1,5
CCCn1nc(CC(=O)O)c2ccccc2c1=O,0,5,2754,i,0,5
Cn1ccs/c1=N\S(=O)(=O)c1ccc(F)cc1,0,6,3119,-6,0,-9
O=C(/C=C/c1ccccc1)NNC(=O)C1CC1,4,-2,21872*,0,-4,4
C/C(=N\Nc1ccc(Cl)cc1)c1c(O)cc(C)oc1=O,0,-3,4248,0,-1,4
COc1cccc(CNc2nc3cc(-c4cccc(C(=O)NCCO)c4)sc3c(=O)n2C)c1,0,x,3978,2,-6,-3
O=S(=O)(/N=C/c1c(O)ccc2ccccc12)c1ccccc1,-1,-4,3955,0,2,42*
Cc1cccn2c(=O)c3cc(C(=O)NCCc4ccccc4)c(=N)n(Cc4ccco4)c3nc12,12,6,3758,i,17,20
Cc1ccccc1Nc1nn2c(=O)c3ccccc3nc2s1,0,31,23125*,-6,0,-2
Cc1cc(=O)oc2cc(OCC(=O)Nc3ccccc3C(=O)O)ccc12,2,2,3629,-3,2,11
CCCCN1CC(=O)N2[C@H]3c4cc(Cl)ccc4OC[C@@H]3[C@H](c3ccccc3)[C@]2(C)C1=O,0,0,3924,-1,-2,-2
CCOc1cc(CN2CCCC(CNC(=O)c3ccc(F)cc3)C2)ccc1OC (stereo not given),-1,10,6682,-4,-11,-6
Cc1onc(-c2ccccc2Cl)c1C(=O)N1C=CC(C(F)(F)Cl)=NCC1,1,9,22372*,-4,0,1
SMILES,BoNT-A LC inh2,MazEF act,Autofluor counter,BH1578 lux ind,Anthrax LF prot,BoNT-F LC inh
COc1ccccc1-c1c(C)oc2cc(OC(=O)c3ccco3)ccc2c1=O,u,1,20703*,2,0,-4
Cc1nc2ccccc2n1CC(=O)OCC(=O)NC1CC1,0,2,4652,i,-2,-4
CC(=O)c1ccc(NC(=O)C2CC(=O)N(Cc3ccccc3)C2)cc1 (stereo not given),7,8,17232*,0,-14,10
COc1cccc(C(=O)Nc2c(F)cccc2F)c1,0,-1,4107,0,-6,7
O=C1OCc2cc(NC(=O)C3CCCO3)ccc21 (stereo not given),u,-7,u,0,u,-14
Cc1cc(=O)n2nc(N3CCCC(C(=O)Nc4cccc(C)c4C)C3)sc2n1 (stereo not given),-1,x,8983,0,5,2
O=Cc1cccn1Cc1ccc(Cl)cc1Cl,0,-8,23592*,0,-2,-3
CCOC(=O)C1=C(N)OC2=C(C(=O)CC(C)(C)C2)C1c1cccnc1 (stereo not given),1,-1,22141*,4,-2,0
CCCCCCN=C1CC(C)(C)CC(=O)/C1=C(/O)CCC,0,-10,4312,0,-10,0
CCOC(=O)C1CCCN(CCCc2ccccc2)C1 (stereo not given),0,2,23848*!,0,3,4
CN(C)S(=O)(=O)c1ccc(C(=O)N(c2ccccn2)c2ccccn2)cc1,1,2,22500*,-7,0,2
COCC(C)NC(=O)C(C)Oc1ccccc1 (stereo not given),0,4,2082,i,-2,-2
C=CCn1c(SCC(=O)C(C)(C)C)nnc1-c1ccccn1,0,-2,20695*,i,-2,0
Cn1c(/C=C(\C#N)C(N)=S)ccc1-c1ccc(Br)cc1,33*,-1,4648,i,32*,5
Cc1cc2c(ncn2Cc2ccccc2)c([N+](=O)[O-])c1C,0,8,22108*,-5,-5,2
CC(=O)n1cc(/C=C2/N=C(c3ccccc3)OC2=O)c2ccccc21,2,149*,10609,0,0,8
Cc1nc(C(=O)Nc2cc(Cl)ccc2Cl)nn1-c1cc(OC(C)C)c(Cl)cc1Cl,-1,-3,24341*,i,-1,1
Cc1ccc(S(=O)(=O)N2CCC(=O)N([C@H](COCc3ccc(Cl)cc3)C(C)C)CC2)cc1,-1,x,5002,x,-5,-18
CS(=O)(=O)N(Cc1ccco1)Cc1ccccc1Cl,u,-2,20334*,i,1,-1
NNc1nc2cc3c(cc2s1)OCCO3,x,4,x,0,x,x
Cn1c(=O)[nH]c(=O)c2c1nc(Br)n2CCCSc1nc2ccccc2o1,u,0,17409*,0,0,-7
COc1ccc(OCc2nnc(SCC(N)=O)n2N)cc1,0,22,2892,i,6,4
Cc1c(C(=O)NCc2ccccn2)sc2nc(-c3ccccc3)cn12,0,4,4195,0,-12,-5
CCC[C@H]1CN(c2ccccc2)C(=O)[C@@H]1CC(=O)Nc1ccc(Br)cc1,0,5,3503,0,-4,-8
COc1ccc(-n2nc(C(=O)NCC(=O)N3CC(C)CC(C)C3)c3ccccc3c2=O)cc1OC (stereo not given),0,8,5609,0,-3,4
O=C(c1cc2ccc([N+](=O)[O-])cc2oc1=O)N1CCOCC1,-1,8,4582,i,-1,-3
